# Rows were chosen to be rich in hits. Some 1.1% of all compounds tested hit in one or more screens of this group.
# CCHFV vOTU inh = CCHFV vOTU protease inhibitors, primary screen, biochemical, Pep-AMC substrate, fluorescence | Crimean-Congo hemorrhagic fever virus L polyprotein viral ovarian tumor (vOTU) protease … | inhibition, % at 11.5 µM | actives 0.55% (n = 370,000); in the data active means inhibition above about 30%; further: 0% = vehicle wells with enzyme and 100% = no enzyme wells
# Vc quorum ag-1 = inducers of Vibrio cholerae quorum light production without autoinducers, primary screen, BH1578 luxS cqsA deficient, single point | V. cholerae BH1578 lux reporter, luminescence, 6 h | activation, % at 18.7 µM | actives 0.16% (n = 350,000) | AID 588436, 2011; in the data active means activation mostly above about 9.7%, no sharp cut-off; inconclusive means no clear call, values can overlap the other calls; inactive means mostly below about 3.7%
# Y pestis TopoI = Yersinia pestis topoisomerase I inhibitors, primary screen, biochemical, cleavage product accumulation, plate reader, single point; actives 0.064% (n = 360,000); DNA topoisomerase I (Yersinia pestis CO92); activity, % at 10 µM; AID 504884, 2011; Y. pestis Topo-I cleavage product accumulation; in the data active means activity above about 50%, passing the limit was not always enough; inconclusive means no clear call, values can overlap the other calls
# PrPC TRFRET = inhibitors of human cell surface prion protein PrPC, primary screen, cell-based, TR-FRET. Major prion protein (Homo sapiens), P04156. TR-FRET read-out. inhibition, % at 13.8 µM. actives 0.43% (n = 370,000). AID 720596, 2013; in the data active means inhibition above about 24%; further: 0% = median of the test wells and 100% = reference compound wells
# Vc quorum ag-2 = V. cholerae lux activation without autoinducers – BH1578 luxS cqsA deficient, cherry-pick, plate reader, dose response | shares compounds with Vc quorum ag-1 | V. cholerae BH1578 lux reporter, luminescence, 6 h | activation, % at 50 µM | 620 tested, under 10 active | AID 602243, 2012; call rule not given here
# HeLa tox = HeLa cell cytotoxicity, dose response, cytotoxicity control, 24 h, dry powder. shares compounds with Vc quorum ag-1. HeLa viability, CellTiter-Glo ATP luminescence. activity change, negative = cytotoxicity, % at 35 µM. 25 tested, under 10 active. AID 624140, 2012;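 active means signal drop with fitted half-maximal concentration at or below twice the highest valid dose; inconclusive means flat curve with 30 to 70% loss, or poor fit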
# Starred values were filed as active, the others as inactive; i = inactive; ? = inconclusive; · = not tested or not shown; + = active, no number.
SMILES,CCHFV vOTU inh,Vc quorum ag-1,Y pestis TopoI,PrPC TRFRET,Vc quorum ag-2,others
CCN(CC(=O)Nc1c(F)cccc1F)C(=O)C1CC(=O)N(c2ccccc2OC)C1 (stereo not drawn),-5,12,8,-1,0,
CCOC(=O)CC1C(=O)NCCN1C(=O)c1ccc(F)cc1F (stereo not drawn),4,i,-3,-8,·,
O=C1COc2ccc(-c3csc(NCC4CCCO4)n3)cc2N1 (stereo not drawn),9,·,14,-7,·,
CN(CC(=O)Nc1ccc(F)c(F)c1F)C(=O)C1CCC1,-11,25*,-1,-2,3,
CCCCOCC(O)CN1CCN(C(C)=O)CC1 (stereo not drawn),-7,12,-2,4,2,
Cc1ccc(-c2nc(P(=O)(c3ccccc3)c3ccccc3)c(N3CCOCC3)o2)cc1,-4,·,35,-5,·,
CCOc1ccc(Nc2ccc3nonc3c2[N+](=O)[O-])cc1,-8,+,-5,-34,i,HeLa tox=17
CC(=O)N1CCN(C(=O)COc2ccc(Br)cc2)CC1,8,17*,-2,-5,0,
COc1ccc(C(=O)NCC(=O)OCC(=O)c2c(C)[nH]c3ccccc23)cc1OC,16,1,7,0,·,
O=C(c1cccc(S(=O)(=O)N2CCc3ccccc32)c1)N1CCOCC1,9,288*,3,6,0,
OCCN1CCN(CC(O)COc2ccc(Cl)cc2)CC1 (stereo not drawn),12,17*,2,3,0,
Cc1ncc(S(=O)(=O)c2ccccc2)c(-c2ccc(Cl)cc2Cl)n1,1,17*,3,-4,0,
O=C(/C=C/c1ccc(OCCCF)cc1)NCc1ccc(Cl)cc1,3,39*,3,12,5,
CCN(CC)S(=O)(=O)c1cccc(C(=O)OCC(=O)C23CC4CC(CC(C4)C2)C3)c1,-5,14,0,3,1,
COc1ccccc1NC(=O)COC(=O)c1cc2c(s1)CCC2,8,·,5,5,i,HeLa tox=4
CC1(C)Cc2cccc(OCC(=O)NCCc3ccccc3)c2O1,21,i,16,4,·,
CCOc1cc(C(=O)N2CCCC2)cc(OCC)c1OCC,2,i,-1,-3,·,
O=C(Nc1nnc(-c2ccc3c(c2)OCCO3)o1)C1CCCCC1,-14,·,2,-1,·,HeLa tox=-13
COc1ccc(Cl)cc1NC(=O)COC(=O)c1cc(C)oc1C,27,+,21,-11,589,
COc1ccc(C2C(C#N)=C(N)OC(C(C)(C)C)=C2C#N)cc1OC (stereo not drawn),-3,-1,0,0,·,
O=[N+]([O-])c1cccnc1Oc1cccnc1,3,7,15,-13,·,
CCCS(=O)(=O)N1CCCC(C(=O)NCc2ccc(C)cc2)C1 (stereo not drawn),-2,12,2,5,0,
COc1ccccc1NC(=O)Cc1ccc(-c2ccccc2)cc1,-5,+,31,4,i,
CCCS(=O)(=O)N1CCCC(C(=O)NCCCN(C)Cc2ccccc2)C1 (stereo not drawn),7,17*,-5,-5,0,
CC(C)n1nnnc1SCC(=O)c1ccc2c(c1)OCCO2,9,+,3,-11,i,
SMILES,CCHFV vOTU inh,Vc quorum ag-1,Y pestis TopoI,PrPC TRFRET,Vc quorum ag-2,others
O=C(O)c1ccc(-c2nc(-c3ccccc3Cl)cs2)cc1,6,0,-4,-2,·,
Cc1ccccc1C(=O)Nc1ccc(-c2nc3ccc(C(=O)c4ccccc4)cc3[nH]2)cc1,-22,12,-1,-10,0,
COc1ccc(-n2nnnc2C(c2cccc(OC)c2OC)N2CCC(n3c(=O)[nH]c4ccccc43)CC2)cc1 (stereo not drawn),8,·,·,-3,·,
O=c1cc(-c2ccccc2)oc2ccccc12,2,-1,0,5,·,
CN1C(=O)CC(N2CCN(c3ncccn3)CC2)C1=O (stereo not drawn),-3,0,3,-3,·,
Cc1ccc(C(=O)OCC(=O)N2CCOCC2)c(C)c1,6,0,4,10,·,
COc1ccccc1NC(=O)COC(=O)c1oc2ccccc2c1C,1,26*,7,0,27,HeLa tox=-5
CCOP(=O)(OCC)c1nc(-c2ccc(OC)cc2)oc1N1CCOCC1,-45,0,0,0,·,
O=C(Cc1ccc2ccccc2c1)Nc1ccccc1Br,2,2,-1,5,·,
CC(NC(=O)CN(c1ccc(F)cc1)S(C)(=O)=O)c1ccccc1 (stereo not drawn),-7,0,-5,3,·,
CCN(CCNC(=O)C1CCN(S(=O)(=O)CC)CC1)c1ccccc1,9,-2,-7,-2,·,
COC(=O)Nc1ccc(S(=O)(=O)NCCO)cc1,1,12,7,-3,0,
COc1ccccc1NC(=O)COC(=O)c1cc(C)oc1C,1,·,9,6,i,
CSCCC(NS(=O)(=O)c1ccccc1F)C(=O)NC(C)c1ccccc1 (stereo not drawn),-7,-1,6,0,·,
Cc1c2ccncc2c(C)c2c1[nH]c1ccccc12,·,8,-37,·,·,
COc1ccc(/C=C2/C(=O)N(c3ccccc3)N=C2C)cc1,·,-1,-6,·,·,
O=C(O)CSc1cnc2ccccc2n1,10,·,1,-7,·,
COc1ccc(OC)c(NC(=O)Nc2cccc(Cn3cccn3)c2)c1,-2,12,-2,10,0,
CCOC(=O)CC1C(=O)NCCN1C(=O)c1cccc(C(F)(F)F)c1 (stereo not drawn),0,17*,1,4,1,
O=C(CSc1nnc2ccccn12)c1ccc2c(c1)OCCO2,17,+,-8,-1,i,
OCCSc1nc(-c2ccccc2)nc2ccc(F)cc12,-2,i,10,13,·,
CCCS(=O)(=O)N1CCCC(C(=O)NCCCN(C)c2ccccc2)C1 (stereo not drawn),9,17*,20,9,0,
COc1cc(OC)c(OC)cc1CNC(C)C(O)c1ccccc1 (stereo not drawn),-4,18,2,-2,0,
O=C(c1cc2cc(Cl)ccc2oc1=O)N1CCOCC1,5,8,-2,-9,4,
COc1cccc(/C=C/C(=O)OCC(=O)NC(=O)NC2CCCC2)c1,1,i,32,3,·,
Cc1sc(N)nc1-c1ccc(Oc2ccccc2)cc1,-5,46*,-6,7,66,
N=c1n(CCN2CCCC2)c2ccccc2n1CC(O)c1ccc(Cl)c(Cl)c1 (stereo not drawn),-4,0,-4,-18,·,
COC(=O)c1ccccc1-c1ccc(/C=N/NC(N)=O)o1,-6,0,-1,-5,·,
O=C(CC1NC(=O)NC1=O)Nc1ccc(Cl)cc1 (stereo not drawn),-4,7,3,-1,0,
CSc1nc(C)cc(OCC(=O)N2CCOCC2)n1,3,32*,2,-7,0,

# Source: PubChem (several laboratories)
